The full data set covers some 7,900 targets. This sample favours those with a hit. About 0.6% of all pairs of compound and target were hits. Unmarked numbers belong to inactive results.
What follows are targets tested with CO[C@H]1C[C@@H]2CC[C@@H](C)[C@@](O)(O2)C(=O)C(=O)N2CCCC[C@H]2C(=O)O[C@H]([C@H](C)C[C@@H]2CC[C@H](n3cnnn3)[C@H](OC)C2)CC(=O)[C@H](C)/C=C(\C)[C@@H](O)[C@@H](OC)C(=O)[C@H](C)C[C@H](C)/C=C/C=C/C=C/1C [zotarolimus] (assay: log2 fold change, soluble protein after heating vs DMSO (PISA); higher = thermal stabilisation; K562 cells, 10 uM, 30 min; active = over 0.2 and 3.5 SD of the protein, either way, in both replicates (recomputed)).
Outline: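 Soluble protein was defined as the supernatant after 21,000xg for 90 min. It came from K562 cells at 2×10^6 cells/mL given 10 μM compound for 30 min, heated in aliquots for 3 min across 48°C-58°C, pooled, and extracted in PBS with 0.5% NP-40 at 4°C, and was quantified by TMTpro 16plex LC-MS/MS with equalised channel sums. Thermal stability against control samples, from duplicates, is reported as log2 fold change.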
Sequence of UniProt P51692 (P51692 whole entry, looked up): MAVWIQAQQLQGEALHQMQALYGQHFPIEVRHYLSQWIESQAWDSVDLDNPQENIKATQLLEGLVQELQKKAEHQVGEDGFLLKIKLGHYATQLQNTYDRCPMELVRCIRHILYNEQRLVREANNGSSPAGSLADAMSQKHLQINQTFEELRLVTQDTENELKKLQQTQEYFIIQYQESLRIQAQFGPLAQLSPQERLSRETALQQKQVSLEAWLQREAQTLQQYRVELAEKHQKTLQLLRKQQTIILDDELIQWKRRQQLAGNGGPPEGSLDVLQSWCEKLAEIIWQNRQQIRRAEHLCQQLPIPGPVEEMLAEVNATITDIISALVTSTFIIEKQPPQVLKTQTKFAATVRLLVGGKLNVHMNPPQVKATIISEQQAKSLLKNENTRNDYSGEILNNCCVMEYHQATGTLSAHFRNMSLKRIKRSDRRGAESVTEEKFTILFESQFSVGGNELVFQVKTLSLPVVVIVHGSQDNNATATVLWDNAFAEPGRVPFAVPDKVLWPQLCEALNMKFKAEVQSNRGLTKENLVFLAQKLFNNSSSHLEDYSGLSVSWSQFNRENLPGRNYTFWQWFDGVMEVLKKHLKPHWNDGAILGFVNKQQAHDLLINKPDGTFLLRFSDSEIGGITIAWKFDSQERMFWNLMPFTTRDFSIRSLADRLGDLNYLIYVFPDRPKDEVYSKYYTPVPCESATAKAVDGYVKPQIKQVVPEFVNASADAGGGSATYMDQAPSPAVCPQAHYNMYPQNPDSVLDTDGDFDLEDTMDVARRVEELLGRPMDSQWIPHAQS
Sequence of UniProt Q9NZD8 (Q9NZD8 whole entry, looked up): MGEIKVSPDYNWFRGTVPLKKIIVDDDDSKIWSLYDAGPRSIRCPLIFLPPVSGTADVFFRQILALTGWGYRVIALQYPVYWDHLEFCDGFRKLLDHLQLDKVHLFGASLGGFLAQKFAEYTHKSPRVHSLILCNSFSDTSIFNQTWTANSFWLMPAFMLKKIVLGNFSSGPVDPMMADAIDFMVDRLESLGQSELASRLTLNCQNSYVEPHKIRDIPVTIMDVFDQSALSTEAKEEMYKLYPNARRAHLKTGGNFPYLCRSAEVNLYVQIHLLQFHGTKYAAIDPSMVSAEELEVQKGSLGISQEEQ
Sequence of UniProt O00506 (O00506 whole entry, looked up): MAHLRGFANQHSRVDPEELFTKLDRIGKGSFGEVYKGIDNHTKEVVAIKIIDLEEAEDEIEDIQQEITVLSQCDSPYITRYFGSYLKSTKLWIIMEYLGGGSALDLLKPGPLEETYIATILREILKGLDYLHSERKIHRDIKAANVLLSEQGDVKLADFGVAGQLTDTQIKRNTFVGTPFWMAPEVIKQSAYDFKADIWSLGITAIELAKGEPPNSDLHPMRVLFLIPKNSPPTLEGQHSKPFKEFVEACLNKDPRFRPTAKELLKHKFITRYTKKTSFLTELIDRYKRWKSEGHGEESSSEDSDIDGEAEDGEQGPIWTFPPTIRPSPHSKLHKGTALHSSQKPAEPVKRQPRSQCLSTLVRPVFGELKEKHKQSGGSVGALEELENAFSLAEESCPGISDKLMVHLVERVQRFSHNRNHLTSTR
Sequence of UniProt Q9NUY8 (Q9NUY8 whole entry, looked up): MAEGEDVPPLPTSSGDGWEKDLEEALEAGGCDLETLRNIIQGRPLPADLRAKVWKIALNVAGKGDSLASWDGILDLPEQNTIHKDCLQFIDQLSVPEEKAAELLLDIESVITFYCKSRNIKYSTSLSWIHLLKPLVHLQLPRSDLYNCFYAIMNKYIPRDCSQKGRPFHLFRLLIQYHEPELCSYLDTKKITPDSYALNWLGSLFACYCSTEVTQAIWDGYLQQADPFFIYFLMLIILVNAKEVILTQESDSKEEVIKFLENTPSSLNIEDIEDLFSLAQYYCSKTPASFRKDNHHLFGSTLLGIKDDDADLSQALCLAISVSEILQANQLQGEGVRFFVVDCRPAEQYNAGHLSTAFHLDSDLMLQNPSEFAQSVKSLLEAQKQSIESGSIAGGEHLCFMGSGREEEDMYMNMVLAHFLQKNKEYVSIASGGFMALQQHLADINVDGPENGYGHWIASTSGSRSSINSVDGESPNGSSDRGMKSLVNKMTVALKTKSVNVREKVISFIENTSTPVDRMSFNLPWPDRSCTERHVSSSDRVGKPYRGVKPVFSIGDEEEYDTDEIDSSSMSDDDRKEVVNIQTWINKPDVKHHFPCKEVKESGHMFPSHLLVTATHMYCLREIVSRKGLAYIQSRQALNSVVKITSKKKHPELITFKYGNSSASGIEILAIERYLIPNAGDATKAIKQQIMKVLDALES
Sequence of UniProt Q9Y4R8 (Q9Y4R8 whole entry, looked up): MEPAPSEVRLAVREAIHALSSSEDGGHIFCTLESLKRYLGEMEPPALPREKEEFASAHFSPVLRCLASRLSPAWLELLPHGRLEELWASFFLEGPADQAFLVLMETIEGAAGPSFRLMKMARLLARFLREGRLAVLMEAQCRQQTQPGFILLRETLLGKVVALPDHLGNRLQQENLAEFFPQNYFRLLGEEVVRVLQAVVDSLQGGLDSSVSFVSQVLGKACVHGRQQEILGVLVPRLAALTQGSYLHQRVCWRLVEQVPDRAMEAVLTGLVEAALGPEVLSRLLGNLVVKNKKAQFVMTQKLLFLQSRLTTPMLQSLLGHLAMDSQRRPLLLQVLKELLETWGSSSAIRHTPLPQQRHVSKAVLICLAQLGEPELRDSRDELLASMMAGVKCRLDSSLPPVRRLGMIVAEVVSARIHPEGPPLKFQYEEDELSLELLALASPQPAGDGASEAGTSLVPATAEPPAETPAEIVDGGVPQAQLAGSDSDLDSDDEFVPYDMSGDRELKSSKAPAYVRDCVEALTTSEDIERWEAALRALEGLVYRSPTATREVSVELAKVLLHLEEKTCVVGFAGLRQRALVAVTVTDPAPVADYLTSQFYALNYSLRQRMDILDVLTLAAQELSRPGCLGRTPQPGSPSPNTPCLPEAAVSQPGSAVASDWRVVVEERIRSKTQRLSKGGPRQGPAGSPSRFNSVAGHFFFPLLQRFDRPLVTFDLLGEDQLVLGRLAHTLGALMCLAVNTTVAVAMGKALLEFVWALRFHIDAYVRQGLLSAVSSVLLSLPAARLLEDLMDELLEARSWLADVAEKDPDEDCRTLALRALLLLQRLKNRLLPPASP
Sequence of UniProt Q9UDY2 (Q9UDY2 whole entry, looked up): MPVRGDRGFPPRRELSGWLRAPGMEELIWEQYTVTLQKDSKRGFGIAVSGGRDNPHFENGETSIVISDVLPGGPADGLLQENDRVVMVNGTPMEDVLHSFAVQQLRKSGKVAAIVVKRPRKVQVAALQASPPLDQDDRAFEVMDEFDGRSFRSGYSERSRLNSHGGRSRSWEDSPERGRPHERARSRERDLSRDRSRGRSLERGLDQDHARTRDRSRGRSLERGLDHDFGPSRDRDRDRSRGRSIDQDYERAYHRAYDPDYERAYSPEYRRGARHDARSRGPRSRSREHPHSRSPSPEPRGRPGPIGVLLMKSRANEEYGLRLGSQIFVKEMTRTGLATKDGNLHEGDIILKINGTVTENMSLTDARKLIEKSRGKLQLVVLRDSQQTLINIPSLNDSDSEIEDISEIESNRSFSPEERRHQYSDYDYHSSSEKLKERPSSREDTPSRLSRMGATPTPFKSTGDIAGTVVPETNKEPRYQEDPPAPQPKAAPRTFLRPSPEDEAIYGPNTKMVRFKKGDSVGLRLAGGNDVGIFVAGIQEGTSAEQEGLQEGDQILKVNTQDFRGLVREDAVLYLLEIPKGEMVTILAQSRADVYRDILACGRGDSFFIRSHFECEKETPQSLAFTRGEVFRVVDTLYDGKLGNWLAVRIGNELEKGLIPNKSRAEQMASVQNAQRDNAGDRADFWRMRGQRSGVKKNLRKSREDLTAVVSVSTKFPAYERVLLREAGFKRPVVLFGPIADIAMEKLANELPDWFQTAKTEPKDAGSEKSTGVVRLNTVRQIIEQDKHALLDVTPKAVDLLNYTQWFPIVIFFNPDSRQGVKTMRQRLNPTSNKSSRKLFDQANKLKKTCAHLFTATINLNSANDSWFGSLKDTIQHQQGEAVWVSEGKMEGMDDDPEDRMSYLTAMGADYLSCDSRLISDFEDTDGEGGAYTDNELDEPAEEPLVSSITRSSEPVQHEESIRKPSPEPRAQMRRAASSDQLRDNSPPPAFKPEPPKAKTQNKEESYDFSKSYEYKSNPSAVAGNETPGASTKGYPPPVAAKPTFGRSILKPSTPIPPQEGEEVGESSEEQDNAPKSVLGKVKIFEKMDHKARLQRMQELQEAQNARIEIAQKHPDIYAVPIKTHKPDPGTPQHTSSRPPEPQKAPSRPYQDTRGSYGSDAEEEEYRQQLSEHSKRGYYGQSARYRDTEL
Sequence of UniProt Q658P3 (Q658P3 whole entry, looked up): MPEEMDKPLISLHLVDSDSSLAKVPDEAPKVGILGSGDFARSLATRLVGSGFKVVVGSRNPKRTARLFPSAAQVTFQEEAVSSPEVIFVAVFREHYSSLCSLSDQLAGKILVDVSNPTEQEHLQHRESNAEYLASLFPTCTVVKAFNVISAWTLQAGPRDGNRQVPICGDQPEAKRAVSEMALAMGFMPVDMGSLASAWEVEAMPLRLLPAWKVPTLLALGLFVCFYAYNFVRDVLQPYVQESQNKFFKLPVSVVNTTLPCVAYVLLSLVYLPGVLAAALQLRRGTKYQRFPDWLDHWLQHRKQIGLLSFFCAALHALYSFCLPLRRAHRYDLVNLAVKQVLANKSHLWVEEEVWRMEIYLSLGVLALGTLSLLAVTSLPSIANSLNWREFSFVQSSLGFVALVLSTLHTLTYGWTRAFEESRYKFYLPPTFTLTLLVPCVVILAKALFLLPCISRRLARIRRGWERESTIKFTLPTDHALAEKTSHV
Sequence of UniProt P63165 (P63165 whole entry, looked up): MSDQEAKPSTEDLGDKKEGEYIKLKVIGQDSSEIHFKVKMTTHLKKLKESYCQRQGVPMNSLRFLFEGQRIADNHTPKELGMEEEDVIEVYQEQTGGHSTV
Sequence of UniProt Q8WVK2 (Q8WVK2 whole entry, looked up): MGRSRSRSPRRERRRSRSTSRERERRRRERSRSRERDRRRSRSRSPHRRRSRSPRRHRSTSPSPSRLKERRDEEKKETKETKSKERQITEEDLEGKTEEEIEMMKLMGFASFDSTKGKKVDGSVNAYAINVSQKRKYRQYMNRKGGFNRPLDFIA
Work on TERF2IP (UniProt Q9NYB0) yielded a log2 fold change of 0.045.
For TGFBR1 isoform 2 (UniProt P36897), the log2 fold change was -0.217.
In the case of SLC25A39 (UniProt Q9BZJ4), the log2 fold change is reported as 0.073.
In the case of SLC27A2 (UniProt O14975), the log2 fold change is reported as 0.032.
STAT5B (UniProt P51692) showed a log2 fold change of 0.112.
TBC1D15 isoform 3 (UniProt Q8TC07) showed a log2 fold change of 0.039.
Work on TELO2 (UniProt Q9Y4R8) yielded a log2 fold change of 0.098.
Target SQSTM1 (UniProt Q13501) has a log2 fold change of -0.167.
With TBC1D5 isoform 2 (UniProt Q92609) the log2 fold change was 0.048.
SRI (UniProt P30626) gave a log2 fold change of 0.133.
STAT3 (UniProt P40763) showed a log2 fold change of 0.086.
Target SRPRA (UniProt P08240) has a log2 fold change of -0.005.
TAOK1 (UniProt Q7L7X3) showed a log2 fold change of -0.032.
Work on STK26 (UniProt Q9P289) yielded a log2 fold change of -0.03.
For STK4 (UniProt Q13043), the log2 fold change was -0.025.
STXBP2 isoform 3 (UniProt Q15833) showed a log2 fold change of -0.043.
Work on SRPRB (UniProt Q9Y5M8) yielded a log2 fold change of 0.018.
In the case of TIMM29 (UniProt Q9BSF4), the log2 fold change is reported as -0.058.
SPG11 (UniProt Q96JI7) showed a log2 fold change of -0.415.
Target SLC25A36 (UniProt Q96CQ1) has a log2 fold change of 0.013.
Target SLC25A42 (UniProt Q86VD7) has a log2 fold change of 0.058.
With TAMM41 isoform 3 (UniProt Q96BW9) the log2 fold change was -0.009.
SRSF4 (UniProt Q08170) was tested, and the log2 fold change was 0.053.
Work on SNRNP27 (UniProt Q8WVK2) yielded a log2 fold change of -0.156.
With TJP2 isoform 7 (UniProt Q9UDY2) the log2 fold change was 0.068.
STEAP3 isoform 2 (UniProt Q658P3) was tested, and the log2 fold change was -0.06.
Target SP100 isoform 4 (UniProt P23497) has a log2 fold change of 0.013.
In the case of SPG21 (UniProt Q9NZD8), the log2 fold change is reported as 0.063.
With TIMM44 (UniProt O43615) the log2 fold change was 0.027.
TBC1D23 (UniProt Q9NUY8) was tested, and the log2 fold change was -0.002.
With SPAG9 (UniProt O60271) the log2 fold change was -0.011.
SNRPB2 (UniProt P08579) showed a log2 fold change of -0.035.
Target SNX6 (UniProt Q9UNH7) has a log2 fold change of 0.02.
In the case of STK25 (UniProt O00506), the log2 fold change is reported as -0.039.
Work on TJP1 (UniProt Q07157) yielded a log2 fold change of 0.03.
Target STK11IP (UniProt Q8N1F8) has a log2 fold change of 0.195.
In the case of SUMO1 (UniProt P63165), the log2 fold change is reported as -0.183.
Work on TM9SF2 (UniProt Q99805) yielded a log2 fold change of 0.043.

Source: the supplement of paper PMC10849652
